The values below come from publication PMC6602471.

For the assay, the target named is RUNX1 (Homo sapiens, UniProt Q01196 1-453). Put plainly: custom PBM; custom protein-binding microarray; buffer, salt, pH and temperature not stated; high values mean tight binding. As to conditions: dsDNA, one strand shown.
RUNX1, sequence (Q01196 whole entry): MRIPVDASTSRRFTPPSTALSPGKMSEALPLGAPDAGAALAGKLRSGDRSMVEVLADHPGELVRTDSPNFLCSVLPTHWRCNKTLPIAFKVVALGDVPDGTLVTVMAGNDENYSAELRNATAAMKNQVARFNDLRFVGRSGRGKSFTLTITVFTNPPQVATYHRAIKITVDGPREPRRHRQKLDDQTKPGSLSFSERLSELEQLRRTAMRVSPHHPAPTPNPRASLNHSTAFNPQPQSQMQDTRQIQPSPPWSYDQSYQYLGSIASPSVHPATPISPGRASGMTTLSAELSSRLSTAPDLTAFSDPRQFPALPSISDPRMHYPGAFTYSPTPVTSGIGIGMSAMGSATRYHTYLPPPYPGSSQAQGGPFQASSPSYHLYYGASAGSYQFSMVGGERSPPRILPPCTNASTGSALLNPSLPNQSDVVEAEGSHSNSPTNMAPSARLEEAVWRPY
As to “GCATACGGTTGACGTCAGCCACATACGCACACATACACATACACACATACACATACGCAC”, the binding signal is 11 log fluorescence intensity.

Take “GCGCACATTTCCCGTTAATCATACACGCACACATACACATACACACATACACATACGCAC”: the binding signal was 11 log fluorescence intensity.

Turning to “CGCGCACTCTGTGGGTGCGCACATACGCACACATACACATACACACATACACATACGCAC”, the binding signal was 10.9 log fluorescence intensity.

With “GCGCACATTCCCCGTAAATCATACACGCACACATACACATACACACATACACATACGCAC”, the binding signal is 11 log fluorescence intensity.

As to “GCGCACATTTCCCGTAAATCATACACGCACACATACACATACACACATACACATACGCAC”, the binding signal is 11 log fluorescence intensity.

For “CGCGCACTCTCTGGTTGCGCACATACGCACACATACACATACACACATACACATACGCAC”, the binding signal is 10.9 log fluorescence intensity.

Regarding “GCATACGGCTGACGTCAGTCACATACGCACACATACACATACACACATACACATACGCAC”, the binding signal was 10.9 log fluorescence intensity.

As for “CGCGCACTCTGTGGTTTCGCACATACGCACACATACACATACACACATACACATACGCAC”, the binding signal is 12.3 log fluorescence intensity.

As to “CGCGCACTCTGTGGTAGCGCACATACGCACACATACACATACACACATACACATACGCAC”, the binding signal was 11 log fluorescence intensity.

Regarding “CGCGCACGCTGTGGTTGCGCACATACGCACACATACACATACACACATACACATACGCAC”, the binding signal was 11.2 log fluorescence intensity.

For “CGCGCTCTCTGTGGTTGCGCACATACGCACACATACACATACACACATACACATACGCAC”, the binding signal was 11.4 log fluorescence intensity.

On to “CGCGCACTCGGTGGTTGCGCACATACGCACACATACACATACACACATACACATACGCAC”, for which the binding signal is 11 log fluorescence intensity.

For “CGCGCACTCTGTGGTTACGCACATACGCACACATACACATACACACATACACATACGCAC”, the binding signal was 11.7 log fluorescence intensity.

Turning to “GCATACAGCTGACGTCAGCCACATACGCACACATACACATACACACATACACATACGCAC”, the binding signal was 11 log fluorescence intensity.

For “GCGCACATATCCCGTAAATCATACACGCACACATACACATACACACATACACATACGCAC”, the binding signal is 10.9 log fluorescence intensity.

For the sequence “GCGCACATTTCCCGTAAACCATACACGCACACATACACATACACACATACACATACGCAC”, the binding signal was 11 log fluorescence intensity.

In the case of “GCGCACATTTCACGTAAATCATACACGCACACATACACATACACACATACACATACGCAC”, the binding signal is 10.9 log fluorescence intensity.

“GCGCACATTTGCCGTAAATCATACACGCACACATACACATACACACATACACATACGCAC”: the binding signal is 10.9 log fluorescence intensity.

In the case of “GCATACGGCTGTCGTCAGCCACATACGCACACATACACATACACACATACACATACGCAC”, the binding signal was 10.9 log fluorescence intensity.

Take “CGCGCACTCTGTGGTCGCGCACATACGCACACATACACATACACACATACACATACGCAC”: the binding signal was 11.3 log fluorescence intensity.

For the sequence “CGCGCACTCTGTGGTTGCACACATACGCACACATACACATACACACATACACATACGCAC”, the binding signal is 11.6 log fluorescence intensity.

Turning to “GCGCACATTTCCGGTAAATCATACACGCACACATACACATACACACATACACATACGCAC”, the binding signal was 11 log fluorescence intensity.

Turning to “CGCGCAATCTGTGGTTGCGCACATACGCACACATACACATACACACATACACATACGCAC”, the binding signal is 11.1 log fluorescence intensity.

As for “GCATACGGCTAACGTCAGCCACATACGCACACATACACATACACACATACACATACGCAC”, the binding signal was 11 log fluorescence intensity.

In the case of “CGCGCGCTCTGTGGTTGCGCACATACGCACACATACACATACACACATACACATACGCAC”, the binding signal was 11.2 log fluorescence intensity.

Consider “CGCGCACTTTGTGGTTGCGCACATACGCACACATACACATACACACATACACATACGCAC”, for which the binding signal is 11.6 log fluorescence intensity.

As for “GCGCACATTTCCCCTAAATCATACACGCACACATACACATACACACATACACATACGCAC”, the binding signal was 10.9 log fluorescence intensity.

As to “GCATACGGCTGACGTCGGCCACATACGCACACATACACATACACACATACACATACGCAC”, the binding signal is 11 log fluorescence intensity.

As for “GCGCACATTTCCCGTGAATCATACACGCACACATACACATACACACATACACATACGCAC”, the binding signal was 11 log fluorescence intensity.

For the sequence “CGCGCACTCTGTGTTTGCGCACATACGCACACATACACATACACACATACACATACGCAC”, the binding signal was 11 log fluorescence intensity.

As to “GCGCACATTGCCCGTAAATCATACACGCACACATACACATACACACATACACATACGCAC”, the binding signal was 10.9 log fluorescence intensity.

Regarding “GCATACGGCTGACGTCAGCCACATACGCACACATACACATACACACATACACATACGCAC”, the binding signal is 11 log fluorescence intensity.
